# Compounds with a hit are over-represented: about 1.3% of the library has one in this group of screens.
# EPAC1 ag – activates human EPAC1 exchange factor | EPAC1 agonist qHTS, biochemical assay; response scale: 100% = response to 6.5 mM cAMP | Potency, µM (series often up to 154 µM), inactives show at the top dose activation, hits mostly activators | hit rate 0.073% among 360,000; also: nearly all actives have a fitted effect of over 60% in size
#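 Compounds were pinned as a concentration titration into mixtures of EPAC1 (100 nM), BODIPY-GDP-loaded Rap1B (250 nM) and GDP (50 uM). After 5 min at room temperature, fluorescence was followed for 30 min; activity was scaled to 6.5 mM cAMP.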
# EPAC2 ag – agonists of human EPAC2 (RAPGEF4); hit rate 0.079% among 360,000; Q8WZA2; Potency, µM (titrated, usually from 154 µM), inactives show at the top dose activation, actives largely listed as activators; EPAC2 activation, biochemical qHTS; response scale: 100% = 6.5 mM cAMP response; also: nearly all actives have a fitted effect of over 50% in size
#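 Guanine nucleotide exchange by EPAC2 is measured as reduced fluorescence of BODIPY-GDP once it is released from 250 nM Rap1B. Plates are read kinetically for 30 min at room temperature; results are scaled to 6.5 mM cAMP.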
# ALOX12 inh – inhibitors of human 12S-lipoxygenase ALOX12 | hit rate 1.1% among 580,000 | purified 12hLO, xylenol orange hydroperoxide absorbance | Potency, µM (series often up to 108 µM), inactives show at the highest dose activity change, negative = inhibition, usual class: inhibitors | P18054; also: % is scaled to controls: 0 for no effect and ±100 for the full control effect
#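 Purified human 12hLO at 150 nM in 25 mM Hepes, 0.01% Triton X-100, pH 7.0, preincubated 15 min at room temperature with compound. Reaction started with 40 uM arachidonic acid, 30 min at room temperature. Hydroperoxide measured by Fe-xylenol orange, 573/405 nm absorbance ratio.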
# EPAC2 antagonist – blocks human EPAC2 exchange factor; hit rate 0.18% among 360,000; EPAC2 GEF exchange of Rap1B-BODIPY-GDP, fluorescence; Potency, µM (titrated, usually from 114 µM), without a hit: top-dose activity, negative = inhibition, most hits filed as inhibitors; also: % is scaled to controls: 0 for no effect and ±100 for the full control effect; nearly all actives have a fitted effect of over 45% in size
# EPAC1 antag – blocks human EPAC1 exchange factor; hit rate 0.14% among 360,000; Potency, µM (series often up to 115 µM), for the others: at the top dose activity change, negative = inhibition, usual class: inhibitors; AID 720709; EPAC1 GEF assay, Rap1b-BODIPY-GDP exchange fluorescence; O95398;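 also: plate controls were vehicle for no effect and positive control for full effect; nearly all actives have a fitted effect of over 50% in size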
# USP1 inh – USP1/UAF1 (human) deubiquitinase inhibition | AID 743255 | recombinant USP1/UAF1, Ub-Rhodamine cleavage fluorescence | Potency, µM (series often up to 57.1 µM), for the others: at the highest dose activity change, negative = inhibition, hits mostly inhibitors | hit rate 0.23% among 390,000 | O94782; also: % is scaled to controls: 0 for no effect and ±100 for the full control effect; nearly all actives have a fitted effect of over 60% in size
# Target sequence (O94782 whole entry, looked up): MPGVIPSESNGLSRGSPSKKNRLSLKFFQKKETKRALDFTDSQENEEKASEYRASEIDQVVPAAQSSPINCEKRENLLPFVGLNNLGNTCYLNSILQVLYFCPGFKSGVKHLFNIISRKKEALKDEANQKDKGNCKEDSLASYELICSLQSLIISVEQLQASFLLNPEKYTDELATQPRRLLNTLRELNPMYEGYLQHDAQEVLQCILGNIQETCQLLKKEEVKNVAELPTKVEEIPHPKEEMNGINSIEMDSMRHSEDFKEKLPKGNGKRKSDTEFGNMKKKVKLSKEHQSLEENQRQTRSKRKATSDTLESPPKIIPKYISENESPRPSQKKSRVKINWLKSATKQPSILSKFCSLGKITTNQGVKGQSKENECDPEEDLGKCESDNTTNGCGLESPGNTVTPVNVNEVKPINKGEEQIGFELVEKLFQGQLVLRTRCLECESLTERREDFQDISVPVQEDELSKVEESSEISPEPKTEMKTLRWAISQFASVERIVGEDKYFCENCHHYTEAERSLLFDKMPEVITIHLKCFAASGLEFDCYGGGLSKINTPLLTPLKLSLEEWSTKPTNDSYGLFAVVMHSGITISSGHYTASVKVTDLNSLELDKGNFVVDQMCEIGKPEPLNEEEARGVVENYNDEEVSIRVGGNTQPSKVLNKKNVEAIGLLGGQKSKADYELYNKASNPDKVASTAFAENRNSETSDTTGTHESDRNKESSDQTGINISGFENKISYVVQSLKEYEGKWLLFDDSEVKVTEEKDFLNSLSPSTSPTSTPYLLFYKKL
#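 High-throughput fluorogenic screen: 1nM USP1/UAF1 complex, Ub-Rho substrate 150nM final, 50mM HEPES pH 7.8 with 0.5mM EDTA, 0.1 mg/ml BSA, 1mM TCEP and 0.01% Tween-20.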
# Numbers without * were called inactive; ? = inconclusive; · = no result shown; [ ] = dose if it differs, or a comment. Calls follow the shape of the dose curve; as a rule, active = well fitted curve in the direction sought with a large enough effect; inconclusive = small, poorly fitted or top-dose-only effect, or another doubt; inactive = no such curve, though single readings can be large; an effect the other way counts as inactive or inconclusive. Potency is read from the fitted curve at half-maximal effect.
SMILES,EPAC1 ag,EPAC2 ag,ALOX12 inh,EPAC2 antagonist,EPAC1 antag,USP1 inh
N#CC1=C2SCN(Cc3ccccc3)CN2C(=O)CC1c1cccs1 (centres undefined),2.6%,11.6%,?,5.8%,-21.7%,15.8µM*
CCc1cccc(C)c1NC(=O)c1cccc(N(C)C)c1,-2.6%,6.1%,22.4µM*,20.0%,17.4%,-7.5%
CC(C)CSC1=NSC2=NC(=O)/C(=C\c3ccccc3)C(=N)N12,-15.3%,-1.7%,-19.8%,12.8%,-17.8%,-7.9%
Cc1cccc(NC(=S)NCCC(c2ccccc2)c2ccccc2)c1,-5.5%,3.4%,35.5µM*,-10.7%,-3.3%,-10.1%
O=C(Nc1cc(Cl)ccc1Cl)c1ccco1,1.1%,3.3%,4.2%,0.0%,2.4%,-19.2%
CC(=O)N1CCn2c3c(c(=O)c4cc(C)ccc42)CCC31 (centres undefined),11.5%,10.2%,?,11.0%,-24.0%,31.6µM*
CC1(C)Cc2c(C#N)c(N3CCN(C(=O)c4ccccc4Cl)CC3)nc(-c3ccco3)c2CS1,3.6%,-7.4%,8.4%,-6.3%,?,-23.9%
COc1ccc(C(=O)NCC(c2ccco2)N2CCc3ccccc3C2)cc1 (centres undefined),10.4%,12.1%,?,-4.1%,2.6%,-9.2%
Cc1nn(CCc2nn[nH]n2)c2nc(-c3ccc(C4CCCCC4)cc3)cc(C(F)(F)F)c12,-14.6%,-23.3%,?,?,79.4µM*,?
Nc1nc(-c2cccs2)c(CC(=O)O)s1,4.0%,5.7%,-17.9%,-5.9%,-13.2%,-22.2%
CC(=O)Nc1ccc(N2C(=O)c3cccc4c(O)ccc(c34)C2=O)cc1,89.1µM*,112µM*,0.0%,416.7%,?,28.2µM*
CCN1CC(CN(C)Cc2nnc(C)o2)Oc2ccccc21 (centres undefined),·,·,-28.2%,·,·,·
COc1cccc(C2OCC(C)(C)n3c(-c4ccccc4)c4c(=O)n(C)c(=O)n(C)c4c32)c1O (centres undefined),·,·,11.2µM*,·,·,·
COc1ccccc1CNCc1ccc(C)cc1,-2.4%,0.0%,1µM*,19.5%,-3.8%,-16.0%
CC(=O)C1=C(C)N(Cc2ccc(F)cc2)C(=S)NC1c1ccc(Br)cc1 (centres undefined),·,·,35.5µM*,·,·,·
O=C(C1=C(O)C(=O)N(CC2CCCO2)C1c1ccccc1Cl)c1ccco1 (centres undefined),-0.1%,7.4%,31.6µM*,2.2%,-0.8%,-8.4%
C#CCOc1nc2c(c(=O)n(C)c(=O)n2C)n1Cc1c(Cl)cccc1Cl,·,·,-4.2%,·,·,·
Cc1ccc(C(=O)COC(=O)C2CC(=O)N(c3ccccc3)C2)cc1 (centres undefined),·,·,-15.2%,·,·,·
CC(=O)OCCCCCCCCCCC[N+]1(C)CCCCC1,10.0%,-0.6%,?,-7.1%,21.0%,-11.6%
Cc1cc(Cl)ccc1NC(=S)NCCC(c1ccccc1)c1ccccc1,27.1%,0.4%,?,0.6%,-25.1%,-11.7%
O=C(O)c1cc(-c2ccco2)nn1-c1cccc(Cl)c1,6.6%,-2.5%,35.5µM*,33.4%,-3.3%,-7.2%
Cc1c(NC(=O)c2ccc(C(=O)Nc3c(C)n(C)n(-c4ccccc4)c3=O)cc2)c(=O)n(-c2ccccc2)n1C,-0.8%,9.9%,3.0%,1.6%,-15.6%,4.5%
CC(c1ccc(Cl)cc1Cl)N(C)Cc1nc2ccccc2o1 (centres undefined),·,·,21.2%,·,·,·
O=C1ON=C(c2ccccc2)/C1=C\c1ccco1,4.2%,-3.7%,6.31µM*,1.7%,-4.7%,?
COCCNc1nc(NCc2ccccc2OC)c2cnn(C)c2n1,·,·,12.6µM*,·,·,-8.8%
SMILES,EPAC1 ag,EPAC2 ag,ALOX12 inh,EPAC2 antagonist,EPAC1 antag,USP1 inh
COC(=O)c1cccc(NC(=O)/C=C/c2ccc([N+](=O)[O-])cc2)c1,-4.3%,-2.0%,-2.7%,9.1%,-4.1%,-19.3%
COC(=O)c1cc(-c2ccc(C)o2)nc2ccccc12,2.2%,26.4%,6.31µM*,-3.5%,-15.2%,0.0%
N#Cc1nc(-c2ccc(S(=O)(=O)N3CCCCC3)cc2)oc1NCCCn1ccnc1,·,·,-19.1%,·,·,·
CN1C[C@H](C(=O)Nc2cccc(F)c2)C[C@H]1c1cccc(C(F)(F)F)c1,·,·,20µM*,·,·,·
Cc1cc(C)c(/C=N/Nc2cc(C(F)(F)F)ccc2Cl)c(C)c1,·,·,12.6µM*,·,·,·
O=C(N/N=C/c1ccccc1Cl)c1[nH]c2ccc(Br)cc2c1-c1ccccc1,112µM*,-138.5%,-8.8%,-33.7%,254.4%,?
Cn1c(=O)c(C#N)c(-c2ccc(F)cc2)c2cc(C(=O)c3cc(Cl)cc(Cl)c3O)cnc21,-2.1%,-3.1%,?,50.1µM*,?,-11.2%
CN1CC(=O)N(C2CCNCC2)Cc2c1ncnc2N(C)Cc1ccc(F)cc1,·,·,8.91µM*,·,·,·
Cc1ccc(N2C(=O)c3cccc4c(C(=O)O)ccc(c34)C2=O)cc1,·,·,-18.0%,·,·,·
Cc1ccc(N=Cc2sc(O)c3ccccc23)cc1,8.1%,-0.4%,29.8%,40.7%,11.8%,?
CCC1(C)Cc2nc3sc4c(=O)n(CC(=O)NCc5ccccc5)cnc4c3cc2CO1 (centres undefined),·,·,5.5%,·,·,·
CCOC(=O)c1sc(N)c(C#N)c1COC(=O)C1CCC1,·,·,-6.7%,·,·,·
Cn1nnc(NC(=S)NC(=O)c2cc3ccccc3o2)n1,-6.3%,6.3%,2.51µM*,11.8%,-16.0%,-17.8%
CSC1=NSC2=NC(=O)/C(=C\c3coc4ccccc4c3=O)C(=N)N12,63.1µM*,?,?,84.5%,52.7%,22.4µM*
CN(Cc1c(O)ccc2c1oc(=O)c1ccccc12)C1CCCCC1,14.0%,7.7%,0.891µM*,-2.5%,-22.5%,-19.9%
CN(C)c1ccc(/C=C(\C#N)C(=O)Nc2nc3c(s2)CCN(Cc2ccccc2)C3)cc1,0.0%,112µM*,-2.6%,192.8%,-3.4%,4.47µM*
CC(=O)NC(c1ccccc1)c1c(O)ccc2ccccc12 (centres undefined),3.9%,1.2%,-7.3%,39.8µM*,-4.0%,-20.5%
C[N+]1(CC[N+]2(C)CCCCC2)CCCCC1,·,·,3.98µM*,·,·,·
O=C1c2cccc3c(O)ccc(c23)C(=O)N1Cc1ccco1,56.2µM*,100µM*,?,324.8%,19.1%,28.2µM*
Cc1cn([C@@H](CCCCN)C(=O)NCCCCCCCCCCC(=O)N2CCNCC2)nn1,-4.1%,1.7%,31.6µM*,8.7%,-22.7%,-29.3%
COc1cc(/C=N/NC(=S)NCc2ccccc2)ccc1OCC#N,7.3%,19.7%,?,-1.4%,14.7%,-9.8%
CCc1nnc(NS(=O)(=O)c2ccc(NC(=O)c3ccccc3)cc2)s1,4.5%,4.2%,1.9%,9.3%,-17.5%,-9.3%
COc1ccc(C(=O)/C=C/c2cc(C)ccc2C)cc1OC,·,·,-4.4%,·,·,·
O=C(c1ccccc1F)N1CCc2nc(C3CC3)nc(-c3ccc(Cl)cc3)c2C1,·,·,44.7µM*,·,·,·
Cc1c(Cl)cccc1NC(=O)Nc1cc2c(cc1Oc1ccccc1)n(C)c(=O)n2C,·,·,-34.1%,·,·,·
